From PubChem
The entries come from a sample that favours hits as a whole.
CHX counter = counter-screen hit for Shiga toxin inhibitors, cycloheximide | cell reporter, cycloheximide protein synthesis inhibition counterscreen | max response, % | 300,000 compounds, 12% hits; in the data active = max response mostly above about 13%, no sharp cut-off; inactive = mostly below about 14%; note: read at 38.3 µM for the half of the compounds with a filed dose
LmPK inhibitor = LmPK (Leishmania mexicana) enzyme inhibition; Q27686; purified LmPK, Kinase-Glo ATP luminescence, 1 h; Potency, µM (top dose mostly 57.5 µM), most hits filed as inhibitors; 290,000 compounds, 0.37% hits; AID 1721
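Purified LmPK (0.1 nM) converted ADP (0.1 mM) to ATP with PEP (0.5 mM) in imidazole buffer pH 7.2 with KCl and MgCl2, 1 h at room temperature. ATP was read by Kinase-Glo luminescence; data normalized to uninhibited and no-enzyme controls.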
Giardia FBPA inh = inhibitors of Giardia lamblia fructose-1,6-bisphosphate aldolase; A8B2U2; purified Giardia FBPA; Potency, µM (highest dose often 59.6 µM), usual class: inhibitors; 290,000 compounds, 0.71% hits; note: nearly all actives have a fitted effect of over 55% in size
Target sequence (A8B2U2 whole entry, looked up): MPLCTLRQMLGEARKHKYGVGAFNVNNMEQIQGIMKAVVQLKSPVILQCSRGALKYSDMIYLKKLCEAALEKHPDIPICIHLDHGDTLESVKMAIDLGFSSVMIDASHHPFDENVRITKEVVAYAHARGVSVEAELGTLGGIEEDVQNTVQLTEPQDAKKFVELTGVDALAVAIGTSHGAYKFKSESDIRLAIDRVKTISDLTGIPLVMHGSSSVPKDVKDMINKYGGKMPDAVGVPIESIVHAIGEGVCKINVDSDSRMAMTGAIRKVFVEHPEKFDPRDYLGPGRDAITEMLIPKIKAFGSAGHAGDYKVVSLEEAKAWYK
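40 nM FBPA preincubated 10 min at RT with compound (up to 57.5 uM final), then substrate plus GAPDH/TPI/NAD/arsenate coupling and diaphorase/resazurin added. Fluorescence read after 20 min at RT, 525/598 nm.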
RE007 growth inh = less growth of the S. pombe RE007 Vpr strain. Potency, µM (series often up to 92.2 µM), hits mostly inhibitors. AID 651644. S. pombe RE007 Vpr strain, BacTiter-Glo ATP luminescence, 24 h. 360,000 compounds, 0.21% hits; active = well fitted falling curve with a large enough effect; inconclusive = small, poorly fitted or top-dose-only effect; inactive = no such curve, though single readings can be large or run the other way; note: nearly all actives have a fitted effect of over 50% in size
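Fission yeast strain RE007, carrying one chromosomally integrated HIV-1 vpr copy, was seeded at OD 0.01 in PMG+AL medium with 23 nL pinned compound. After 24 h at 30 °C and 99% humidity, viability was read by BacTiter-Glo luminescence.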
Shiga toxin inh = inhibitors of Shiga toxin in Vero cells; Vero cells, Shiga toxin protein synthesis inhibition reporter; inhibition, % at 38.7 µM; 290,000 compounds, 9.2% hits; in the data active = inhibition mostly above about 28%, no sharp cut-off; inactive = mostly below about 43%
Tb PYK inh = T. brucei pyruvate kinase inhibition; 410,000 compounds, 0.12% hits; TbPYK enzyme, Kinase-Glo Plus ATP luminescence, 45 min; Q57TT1; AID 624173; Potency, µM (highest dose often 76.8 µM), hits mostly inhibitors; note: nearly all actives have a fitted effect of over 50% in size
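In this concentration-response screen, enzyme-free wells defined baseline while DMSO plates tracked drift. Each reaction combined TbPYK, substrate, compound and 130 uM ADP for 45 min at room temperature. Kinase-Glo Plus luminescence gave the signal.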
Of the large screens only hits and unclear results are named; the others gave an inactive call. Unless noted, calls come from the whole dose curve; as a rule, active = well fitted curve in the direction sought with a large enough effect; inconclusive = small, poorly fitted or top-dose-only effect, or another doubt; inactive = no such curve, though single readings can be large; an effect the other way counts as inactive or inconclusive.

Cc1nn(C)c2ncc(C(=O)c3cc(F)ccc3O)cc12	none
CCOc1cc(C2NN=C(c3ccccc3)S2)ccc1OCc1ccccc1Cl (centres undefined)	CHX counter 45.3, Shiga toxin inh 66.1
NS(=O)(=O)c1ccc(NC(=O)/C=C/c2cccs2)cc1	CHX counter 11
O=C(O)CC1=C(Nc2ccccc2)C(=O)N(c2ccccc2)C1c1ccc(Br)cc1 (centres undefined)	CHX counter 25, Shiga toxin inh 79
CC(NC(=O)C(=O)Nc1c2c(nn1-c1ccccc1)CSC2)c1ccccc1 (centres undefined)	none (no result: CHX counter, LmPK inhibitor, Giardia FBPA inh, RE007 growth inh, Shiga toxin inh)
CC(C)(C)c1ccc(OCC(=O)N(Cc2ccco2)Cc2ccccc2F)cc1	none (no result: CHX counter, LmPK inhibitor, Giardia FBPA inh, RE007 growth inh, Shiga toxin inh)
Cc1scc(C(=O)N/N=C/c2ccc(OC(C)C)cc2)c1C	CHX counter 44, Shiga toxin inh 115
Cc1nn(-c2ccccc2)nc1CNC(=O)C1CCC1	none
Cc1cccc(NCC(=O)N/N=C\c2ccc[nH]2)c1	none
Cn1nc(OC(=O)Nc2ccc(Cl)cc2)cc1C(F)(F)F	CHX counter 17 (no result: RE007 growth inh, Tb PYK inh)
CCOc1cc(CNn2cnnc2)cc(Cl)c1OCC(=O)NC(C)(C)C	none
Cc1cccc(-c2nsc(SCC(=O)Nc3ccc4c(c3)OCO4)n2)c1	CHX counter 27, Shiga toxin inh 36
Cc1[nH]n(-c2ccccc2)c(=O)c1C(c1ccccc1[N+](=O)[O-])C(C#N)C#N (centres undefined)	none
O=C(Nc1nc2ccccc2[nH]1)c1ccc(Cl)cc1	RE007 growth inh inconclusive
Cc1ccsc1/C=N/NC(=O)c1cccs1	CHX counter 33, Shiga toxin inh 77
CC(=O)Nc1ccc2nc(-c3ccco3)[nH]c2c1	CHX counter 35, Shiga toxin inh 87
COC(=O)C1=C(C(=O)OC)[C@@H]2N(Cc3ccccc3)c3ccccc3[C@@]23C[C@@H](C(=O)OC)N(S(=O)(=O)c2ccc4c(c2)OCCN4C)C3=N1	none (no result: CHX counter, RE007 growth inh, Shiga toxin inh, Tb PYK inh)
NC(=O)c1ccccc1NS(=O)(=O)Cc1ccccc1	none
COc1ccc(CCCNC(=O)C2CCC(=O)N(Cc3ccccc3F)C2)cc1 (centres undefined)	CHX counter 30.6 (no result: Giardia FBPA inh)
CCc1cccc(C)c1NC(=O)c1cc(S(=O)(=O)N2CCOCC2)cn1C	none (no result: CHX counter, LmPK inhibitor, Giardia FBPA inh, RE007 growth inh, Shiga toxin inh)
COc1ccc(Cl)cc1NS(=O)(=O)c1ccc2c(c1)NC(=O)CC(=O)N2	none (no result: CHX counter, LmPK inhibitor, Giardia FBPA inh, RE007 growth inh, Shiga toxin inh)
CCCOc1ccc(CNC(=O)C(C)n2nc(C)n3c(cc4occc43)c2=O)cc1 (centres undefined)	none (no result: CHX counter, LmPK inhibitor, Giardia FBPA inh, RE007 growth inh, Shiga toxin inh)
CCOC(=O)c1c(Nc2ccccc2)sc(/C=C2\C=Nc3ccccc32)c1O	none
Nc1cc(Cl)ccc1Oc1ccccc1	none
O=C(CSc1n[nH]c(-c2ccccc2O)n1)N1CCCc2ccccc21	none
CCCN(c1ccccc1F)S(=O)(=O)c1ccc2c(c1)C(C)(C)C(=O)N2C	none (no result: CHX counter, LmPK inhibitor, Giardia FBPA inh, RE007 growth inh, Shiga toxin inh)
O=C1C(Cl)=C(N2CCCCC2)C(=O)N1Cc1ccccc1	none
COCc1ccc(C(=O)N2CCC(CCC(=O)Nc3cccc(C)c3)CC2)s1	none (no result: Giardia FBPA inh)
O=C(CCCCn1c(=O)c2ccccc2n(CC(=O)Nc2ccc(F)cc2F)c1=O)NCCc1ccccc1	none (no result: CHX counter, LmPK inhibitor, Giardia FBPA inh, RE007 growth inh, Shiga toxin inh)
CC(C)(C)c1nn(-c2ccccc2)c2[nH]c(=O)c(CNCc3ccco3)cc12	none
CC(=O)c1ccc(NC(=O)c2ccc(NC(=O)CCS(=O)(=O)c3cccs3)cc2)cc1	CHX counter 18, Shiga toxin inh 192
COc1ccccc1Nc1nc(N)nc(CSc2nccn2C)n1	Shiga toxin inh 45
COc1ccc(-c2oc3ccc(N4CCOCC4)cc3c2/C=C/c2ccc(OC)c(OC)c2)cc1	CHX counter 12, Shiga toxin inh 30
COc1cc(SC)ccc1C(=O)Nc1ccon1	CHX counter 34, Shiga toxin inh 60
Cc1ccccc1C(=O)N=c1sccn1C	CHX counter 13
Oc1ccc(Nc2ncnc3c2oc2ccccc23)cc1	CHX counter 40, Shiga toxin inh 33 (no result: RE007 growth inh)
O=C(COc1ccc2ccccc2c1)N1CCN(Cc2c[nH]c3ccccc23)CC1	CHX counter 16.9
COc1cc(SC)ccc1C(=O)Nc1ccc2ncccc2c1	CHX counter 27, Shiga toxin inh 30
N#Cc1c(NC(=S)NC(=O)C2CCCC2)sc2c1CCCCC2	CHX counter 23.0, Shiga toxin inh 26.9
